Source: PubChem BioAssay
HCMV inh: human cytomegalovirus inhibition; HFF cells, HCMV-luciferase reporter, 72 h; active compounds read low; AID 1259415; actives 4.5% (n = 410,000); activity change, negative = inhibition, % at 57.5 µM; in the data active = activity change below about -60%; inconclusive = no clear call, values can overlap the other calls; inactive = above about -39%
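Inhibition of viral replication was scored as loss of reporter luminescence in HFFs infected with HCMV-luciferase (MOI 1 PFU/cell) for 72 h; compounds tested at 2 doses, normalized to buffer and Salinomycin controls.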
Pf growth 48h: P. falciparum growth inhibition at 48 hours (one generation) | AID 504832 | P. falciparum luciferase growth in erythrocytes, 48 h | actives 5.9% (n = 310,000) | Potency, µM (titrated, usually from 28.7 µM), actives largely listed as inhibitors
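Luciferase-expressing P. falciparum in infected erythrocytes (2% hematocrit, 0.1% parasitemia final) in RPMI 1640/0.5% Albumax were exposed to compound for 48 hours at 37 C, 5% CO2; growth read as luminescence.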
Giardia FBPA inh: blocks Giardia fructose-bisphosphate aldolase activity; purified Giardia FBPA; actives 0.71% (n = 290,000); Potency, µM (titrated, usually from 59.6 µM), hits mostly inhibitors; AID 2451; A8B2U2; also: nearly all actives have a fitted effect of over 55% in size
Target sequence (A8B2U2 whole entry, looked up): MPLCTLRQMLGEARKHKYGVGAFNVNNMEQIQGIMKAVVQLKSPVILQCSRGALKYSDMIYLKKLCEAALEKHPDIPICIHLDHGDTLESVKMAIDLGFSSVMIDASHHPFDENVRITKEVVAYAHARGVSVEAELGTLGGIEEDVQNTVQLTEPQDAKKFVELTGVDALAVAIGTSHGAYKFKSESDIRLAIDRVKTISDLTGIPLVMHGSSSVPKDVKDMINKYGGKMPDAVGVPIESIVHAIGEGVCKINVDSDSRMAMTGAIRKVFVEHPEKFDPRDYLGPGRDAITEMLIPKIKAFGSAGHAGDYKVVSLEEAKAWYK
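Giardia FBPA (40 nM reagent) was preincubated 10 min at RT with compound (up to 57.5 uM final), then substrate plus GAPDH/TPI/NAD/arsenate coupling system with diaphorase/resazurin was added; resorufin fluorescence (525/598 nm) was read after 20 min.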
Sm TGR inh: S. mansoni TGR enzyme inhibition; Q962Y6; purified TGR, DTNB reduction, TNB absorbance 405 nm; Potency, µM (top dose mostly 114 µM), actives largely listed as inhibitors; actives 3% (n = 360,000); AID 485364; also: nearly all actives have a fitted effect of over 60% in size
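TGR 20 nM + NADPH 100 uM (dispensed conc.), cpd preinc 15 min RT; start with NADPH (500 uM addition) then DTNB (15 mM addition). Kinetic TNB absorbance, 405 nm filter. Four-parameter Hill fit across titration.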
Pf growth 96h: P. falciparum growth inhibition at 96 hours; P. falciparum luciferase reporter growth, 96 h; Potency, µM (top dose mostly 28.7 µM), actives largely listed as inhibitors; actives 6.9% (n = 320,000); AID 504834
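Delayed-death screen, second-generation endpoint: infected erythrocytes, 2% hematocrit, 0.05% parasitemia final; 96 hours at 37 C, 5% CO2; luciferase detection reagent; luminescence decrease equals reduced growth.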
A number is an active result; n = inactive; u = inconclusive; x = no result shown; ! = not confirmed by another sample; [ ] = remark or other dose. In the library only some 14% were active in any assay of this set; here they are far more common. Unless noted, calls follow the shape of the dose curve; as a rule, active = well fitted curve in the direction sought with a large enough effect; inconclusive = small, poorly fitted or top-dose-only effect, or another doubt; inactive = no such curve, though single readings can be large; an effect the other way counts as inactive or inconclusive.

SMILES	HCMV inh	Pf growth 48h	Giardia FBPA inh	Sm TGR inh	Pf growth 96h
Cn1ncc(Cl)c1C(=O)N1CCN(c2ccc(Cl)c(Cl)c2)CC1	n	n	x	n	n
O=C1CNC(=O)/C1=C\N1CCN(C(c2ccccc2)c2ccccc2)CC1	n	n	n	u	3.3µM
O=C(NCCc1csc(-c2ccccc2)n1)c1c(F)cccc1Cl	-70	n	n	n	n
Cc1ccc(S(=O)(=O)N2CCOCC2)cc1C(=O)Nc1nc(-c2ccccn2)cs1	-87.1	x	x	x	x
Clc1ccc(N2CCN(Cc3ccco3)CC2)cc1	n	n	u	n	u
CCOC(=O)C(=O)N(Nc1ccccc1C)c1ccccc1C	u	u	n	n	n
COc1cccc(N2C(=O)CC(c3c[nH]c4ccccc34)C2=O)c1 (centres undefined)	n	n	n	n	x
COc1ccc(CNC(=O)[C@@H](NC(=O)C2CCN(S(=O)(=O)c3ccc(C)cc3)CC2)C(C)C)cc1OC	n	n	x	n	u
O=C(COC(=O)CCc1ccc(S(=O)(=O)N2CCCCC2)cc1)Nc1cccc2ccccc12	-106	n	n	n	n
CC(C)(C)OC(=O)Nc1ccccc1-n1nnnc1C(C(=O)c1ccc(F)cc1)N1CCN(c2ccccn2)CC1 (centres undefined)	n	x	x	x	x
Cc1ccn2c(Nc3ccc4c(c3)OCO4)c(-c3ccc(O)cc3)nc2c1	n	u	n	u	11.7µM
COc1ccccc1N1CCNCC1	n	n	n	n	n
COc1ccc(C(=O)Nc2nc(-c3ccccn3)cs2)cc1S(=O)(=O)N1CCOCC1	n	x	x	x	x
Cc1cccc(-c2cc(C(=O)N3CCCc4ccccc43)c3ccccc3n2)c1	n	8.3µM	n	n	u
O=C(NCCc1ccccc1)C1CCN(S(=O)(=O)c2cccnc2)CC1	n	x	n	n	7.4µM
CO[C@H]1C=C2CCN(C)[C@H]2C2c3cc4c(cc3C(=O)O[C@@H]21)OCO4 (some centres undefined)	-63	n	x	n	n
CC(C)(C)OC(=O)N1CCC(C(=O)Nc2cccc(C(=O)NCCCc3ccccc3)c2)CC1	n	x	x	x	x
CCc1nn2c(N3CCOCC3)cc(C)nc2c1-c1ccccc1	n	n	n	n	n
Cn1c(CSCc2ccc(Cl)c(Cl)c2)n[nH]c1=S	-67	n	n	n	n
COc1ccc(-c2noc(CSCC(=O)Nc3ccc(C)cc3Br)n2)cc1OC	n	x	x	n	x
Cc1cc(NC(=O)CSCC(=O)Nc2nc3ccccc3[nH]2)no1	n	n	x	n	n
CCOC(=O)c1cnc(SCc2ccccc2)nc1N	n	n	n	n	x
Cc1oc(-c2ccc(C(=O)NCc3ccc(F)cc3)cc2)nc1CS(=O)c1ccccc1 (centres undefined)	n	x	x	u	x
COc1ccc2c(c1)OC(c1ccccc1)(C(F)(F)F)NC2=O (centres undefined)	n	2.9µM	n	n	u
CC(=O)NC12CC3CC(CC(CC(=O)O)(C3)C1)C2	n	x	n	n	n
SMILES	HCMV inh	Pf growth 48h	Giardia FBPA inh	Sm TGR inh	Pf growth 96h
COC(=O)C1=C(c2ccc(F)cc2OCc2ccccc2)C[C@@H]2CC[C@H]1N2C(=O)NCc1ccccc1C(F)(F)F	n	5.22µM	x	n	u
COc1cc(NC(=O)Cn2c(=O)n(Cc3ccco3)c(=O)c3sc4ccccc4c32)cc(OC)c1	n	x	x	n	x
N#CCC(=O)Nc1ccc(C(=O)OCC(=O)NC(=O)Cc2ccccc2)cc1	n	n	x	n	n
CCOc1ccc(NC(=O)CCN2C(=S)NC(C)(C)CC2C)cc1 (centres undefined)	n	n	n	n	n
Cc1cc(C)cc(NC(=O)COc2coc(CN3CCc4ccccc43)cc2=O)c1	n	u	x	u	u
CCc1ccc(C(=O)NN(C(=O)c2ccc(CC)cc2)C(C)(C)C)cc1	n	n	n	n	u
COc1ccc(Cl)cc1NC(=O)C/C(C)=N/NC(=O)CCc1ccccc1	n	n	n	n	n
CCN(CC)C(=O)[C@H]1CC(CC(=O)NCCN2CCOCC2)C(=O)N2CCc3c([nH]c4ccccc34)[C@]12C (some centres undefined)	n	x	x	x	x
COC(=O)C(C)Oc1ccc2c(c1)O/C(=C\c1ccco1)C2=O (centres undefined)	n	n	n	20µM	n
[Cl-].[Cl-].[Hg+2]	x	2.13µM	x	x	2.39µM
COc1ccc(CNC2C[C@H]3CCCC(=O)N4CC[C@@H](C2)[C@@H]34)cc1 (some centres undefined)	n	x	n	x	x
COc1ccc(C(=O)Nc2ccc(NC(=O)c3cccc(OC)c3)cn2)cc1	n	u	n	n	n
Cc1sc2nc(CN3CCCC3)nc(N3CCN(C(=O)c4ccco4)CC3)c2c1C	n	u	n	n	3.7µM
COc1ccc([C@]23Cc4ccccc4C(O2)c2c(cc(-c4ccccc4)oc2=O)O3)cc1	x	u	n[12.9 µM]	u	u
CC(C)C(c1nnnn1C1CCCC1)N1CCCc2ccccc21 (centres undefined)	n	13µM	n	n	n
Cc1ccc(C)c(NC(=O)c2cc(-c3cc(C)c(C)cc3O)n[nH]2)c1	-78	6.6µM	n	n	u
CCNc1nc(N)nc(Oc2ccc(C(=O)OC)cc2)n1	n	n	n	n	0.262µM
CCN(CC)CCNC(=O)c1ccc(NC(=O)c2ccccc2-c2ccc(C(F)(F)F)cc2)cc1	n	13µM	n	n	9.3µM
Cn1c(COc2ccccc2O)[n+](C)c2ccccc21	n	n	n	n	n
CN1CCCC(C(=O)c2ccc(Cl)cc2)C1 (centres undefined)	n	n	n	35µM	u
O=C1CC2OCC=C3CN4CCC56c7ccccc7N1C5C2C3CC46 (centres undefined)	x	x	n	x	x
CCOC(=O)C1=C(c2ccccc2)NC(N)=NC1c1ccc(OCc2ccc(C(=O)OC)cc2)cc1 (centres undefined)	u	4.7µM	n	n	7.4µM
CCS(=O)(=O)C1=NN2C(=N)/C(=C\c3ccc(OC(=O)c4ccco4)c(Br)c3)C(=O)N=C2S1	x	n	n	45µM	u
COc1cccc(/C=C2\N=C(c3c(-c4ccccc4)noc3C)OC2=O)c1	u	n	n	n	n
CCOC(=O)c1cnn2c1[nH]c(=O)c1ccccc12	n	n	n	n	9.3µM
CC1(C)CC(=O)C(c2c[nH]c3ccccc23)C(=O)C1	n	n	n	20µM	n
COc1cc(-c2c(-c3cccc(C)c3)oc3ccccc23)cc(OC)c1OC	n	u	n	n	9.3µM
COc1ccc(C2NCc3ccc4c(c3-n3cccc32)OCO4)cc1O (centres undefined)	x	6.6µM	n	n	x
CCOc1ncccc1C(=O)Nc1cc(S(=O)(=O)N2CCCCC2)ccc1Cl	u	u	x	n	0.83µM
Oc1ccc2ccccc2c1CN1CCCC1	n	13µM	n	2.5µM	n
